Screening results as filed in PubChem BioAssay.
Only a selection was taken, and hits are over-represented in it overall.
14-3-3 PPI: alters human 14-3-3 gamma binding to Raf peptide; P61981; FP, 14-3-3gamma / TMR-pS259-Raf peptide binding; AID 422; inhibition, % at 40 µM; 160,000 compounds, 0.19% hits; in the data active = inhibition above about 30%;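 also: 0% = protein plus tracer without compound and 100% = blank with tracer alone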
Target sequence (P61981 whole entry, looked up): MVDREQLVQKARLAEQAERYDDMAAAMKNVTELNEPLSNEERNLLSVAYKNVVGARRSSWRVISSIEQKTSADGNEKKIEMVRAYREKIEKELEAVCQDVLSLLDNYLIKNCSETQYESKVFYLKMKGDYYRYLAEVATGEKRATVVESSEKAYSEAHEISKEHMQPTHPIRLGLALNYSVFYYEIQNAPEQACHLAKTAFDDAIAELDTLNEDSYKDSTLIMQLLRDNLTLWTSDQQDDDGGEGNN
Starred values were filed as active, the others as inactive; + = active, no number; ! = not confirmed by another sample.

SMILES	14-3-3 PPI
CCCCn1c(SCc2ccc(F)cc2)nc2ccsc2c1=O	2.9
COc1ccc(NC(=O)c2ccc([N+](=O)[O-])cc2Cl)c(OC)c1	-2.0
COc1ccc(OC)c(NC(=O)CCN2CCCC(C)C2)c1 (stereo not drawn)	35.3*
CCOC(=O)c1cc(C)sc1NC(=O)c1ccc(C)cc1	4.1
CSc1ccc(-c2nc3ccc(Br)cn3c2NC2CCCCC2)cc1	-8.3
Cc1ccc(OC(=O)COc2ccc(Cl)cc2)cc1C	-2.7
Cn1ccnc1SCc1ccc(Cl)cc1	9.2
O=C(O)c1cccc(NC2=C(N3CCCC3)C(=O)c3ccccc3C2=O)c1	-22.3
COc1ccc(S(=O)(=O)NCCC(=O)NCc2cccnc2)cc1	55.9*
O=C(c1cccs1)N1CC(=O)N(CCc2ccccc2)C(=O)C1	-32.7
Cc1cc(C)cc(-n2ccnc2SCC(=O)NC2CCCC2)c1	30.7*
CC(=O)CS(=O)(=O)c1ccc(Br)cc1	-9.8
C=CCNS(=O)(=O)c1ccc(F)c(C(=O)Nc2ccc(C)c(C)c2)c1	-5.4
O=C(C1CCC1)N1CCc2cc(S(=O)(=O)NCCCN3CCN(c4ccccc4F)CC3)ccc21	31.1*
Cc1cccc(C)c1N1C(=O)c2ccc([N+](=O)[O-])c3c([N+](=O)[O-])ccc(c23)C1=O	-20.2
CCOC(=O)CCCCNCc1cccs1	-1.5
CCOC(=O)c1ccc(NC(=O)CN2CCN(c3ccccc3)CC2)cc1	-5.3
COc1ccc(Nc2c3c4c(c(Br)ccc4n(C)c2=O)C(=O)c2ccccc2-3)cc1	-39.5
OCn1nc(-c2ccncc2)n(Cc2ccccc2)c1=S	0.3
Cc1cc(I)ccc1NC(=O)c1ccc(C(=O)Nc2ccc(I)cc2C)nc1	-2.1
COc1ccc(C2C(C(=O)c3cccs3)=C(O)C(=O)N2c2nnc(C)s2)cc1OC (stereo not drawn)	-4.9
Cn1cnc2cc(NCc3ccccn3)ccc21	3.1
O=C1c2ccc([N+](=O)[O-])c3c([N+](=O)[O-])ccc(c23)C(=O)N1c1ccc(O)cc1	43.5*
Cc1ccc(Cl)cc1Nc1nnc(C)c(=O)[nH]1	-22.3
CC1CCCCN1C(=O)CSc1nnc(-c2ccc(Cl)cc2)o1 (stereo not drawn)	-3.7
SMILES	14-3-3 PPI
Cc1c(C(=O)N2CCCC(C)C2)sc2ncn(CC(=O)N3CC(C)CC(C)C3)c(=O)c12 (stereo not drawn)	7.2
CC(=O)[C@]1(O)Cc2c(O)c3c(c(O)c2[C@@H](O[C@H]2C[C@H](N)[C@H](O)[C@H](C)O2)C1)C(=O)c1ccccc1C3=O	116.9*
Cc1cccc(-c2nc3ccccc3c(=O)[nH]2)c1	-47.5
O=C(CN1C(=O)CCC1=O)Nc1ncc(S(=O)(=O)c2ccc([N+](=O)[O-])cc2)s1	-5.8
O=C(COc1ccc(Br)cc1)Nc1cccnc1	-11.0
Cc1ccc(-n2cc(-c3ccccc3)nc2SCC(=O)NC2CCCCC2)cc1	-31.3
Cc1ccc(OCC(=O)Nc2cccc(-c3nc4ccccc4s3)c2C)cc1	-4.2
O=C1c2ccccc2-c2onc3ccc(Nc4ccccc4)c1c23	-231.8
Cc1ccc(-c2nnc(NC(=O)c3ccc(S(=O)(=O)N4CCCCC4)cc3)s2)cc1	-2.2
CSc1nnc2c(n1)OC(c1ccccc1Br)Nc1ccccc1-2 (stereo not drawn)	41.1*
CCOC(=O)c1cc(C)n(CCc2c[nH]c3ccccc23)c1C	-5.1
O=C(C1CCC1)N1CCc2cc(S(=O)(=O)NCCCN3CCCCC3)ccc21	-5.8
C=Cc1c(C)c2cc3[nH]c(cc4nc(cc5nc(cc1[nH]2)C(C)=C5CCC(=O)O)C(CCC(=O)O)=C4C)c(C)c3C=C	+
Cc1ccc2cc3cc(C(=O)NC4CCCC4)oc3nc2c1	12.6
O=C1c2ccccc2-c2onc3ccc(NCCCn4ccnc4)c1c23	2.4
O=[N+]([O-])c1cccc(C2=Nn3c(nnc3-c3ccccc3Cl)SC2)c1	1.2
CCC(=O)OCCNc1ccc2noc3c2c1C(=O)c1ccccc1-3	140.7*
O=C1C(=O)N(CCCn2ccnc2)C(c2ccncc2)/C1=C(\O)c1ccc(F)cc1 (stereo not drawn)	-0.1
O=C(Cn1cc2c(n1)CCCC2)NCc1ccccn1	66.6*
Cc1ccc(-n2ncc3c(NCCc4ccc(Cl)cc4)ncnc32)c(C)c1	-2.1
O=C(O)CSc1nnc2c(n1)OC1(CCCC1)Nc1ccccc1-2	-4.0
CCSc1nnc2c(n1)OC(c1ccccc1F)Nc1ccccc1-2 (stereo not drawn)	3.4
COc1ccccc1NC(=O)c1cc(S(=O)(=O)N2CC3CC(C2)c2cccc(=O)n2C3)ccc1F (stereo not drawn)	-3.0
O=C(CCNS(=O)(=O)c1ccc(Cl)cc1)NCc1cccnc1	-2.5
COC(=O)c1c(C)oc2ccc(N(C(=O)c3ccc(C)cc3)S(=O)(=O)c3cc(C)ccc3C)cc12	-37.4
SMILES	14-3-3 PPI
O=C(CCNC(=O)c1ccc(Br)o1)NCc1ccccn1	+!
COC(=O)C(Sc1c[nH]c2ccccc12)(C(F)(F)F)C(F)(F)F	-9.4
CCc1nc(C)ccc1OCC(=O)O	74.1*!
COC(=O)c1cc(Nc2ncnc3c2cnn3-c2ccc(Cl)cc2)cc(C(=O)OC)c1	-0.8
COc1ccc(C2=NC(c3ccc(F)cc3)NC(c3cc(Br)ccc3O)C2)cc1 (stereo not drawn)	-5.1
CCC(=O)N1CCc2cc(S(=O)(=O)NCCN3CCCCC3C)ccc21 (stereo not drawn)	-0.3
O=C(NCCc1ccccc1)c1ccc2c(=O)n(-c3ccccc3)c(=O)[nH]c2c1	5.5
Cc1ccc2cc3cc(C(=O)N4CCC(C)CC4)oc3nc2c1	-5.8
Cc1ccc(C)c(N2CCN(C(=O)CCCCCn3c(=S)[nH]c4cc5c(cc4c3=O)OCO5)CC2)c1	-14.4
CCN(Cc1ccccc1)S(=O)(=O)c1ccc(F)c(C(=O)Nc2ccc(C(F)(F)F)cc2)c1	-5.9
Cc1nc2ccc(C(=O)O)cc2c2c1CC(C)S2 (stereo not drawn)	73.4*
O=C(COc1ccc2c(c1)C(=O)CC1(CCCCC1)O2)NCc1ccccn1	-10.1
COC(=O)C1=C(N)N(c2ccc(F)cc2)C2=C(C(=O)CC(C)(C)C2)C1c1ccc(Cl)cc1 (stereo not drawn)	-5.5
O=C1c2ccc3c4c(ccc(c24)C(=O)N1c1ccccc1)N(c1ccccc1)C3=O	-69.1
O=C(CN1C(=O)CSc2ccc(S(=O)(=O)N3CCCC3)cc21)NCCCN1CCCCC1	3.5
COc1ccc2cc3cc(C(=O)Nc4cccc(SC)c4)sc3nc2c1	2.5
CN1C(=S)SC(N(O)C(=O)Nc2ccccc2)C1(C)C (stereo not drawn)	42.7*
CCCCSc1nnc2c(n1)OC(c1ccccc1)Nc1ccccc1-2 (stereo not drawn)	-2.7
CCN1CCCC1CNC(=O)CNC(=O)Cn1cnc2sc3c(c2c1=O)CCCC3 (stereo not drawn)	-2.5
Cc1cc(C)cc(OCCCCCN2CCC(C)CC2)c1	-0.8
CCc1nc(C)ccc1OCC(=O)NCCCN(C)C	-4.3
CN1CCc2c(sc(/N=C/c3ccco3)c2C(N)=O)C1	47.8*
CCOc1ccc(NC2=CC(=NS(=O)(=O)c3ccc(CC)cc3)c3ccccc3C2=O)cc1	-7.4
COc1cc(NS(=O)(=O)c2ccc(C)cc2)c2ncccc2c1	-8.1
COc1ccc(OC)c(NC(=O)COc2cc(C)ccc2C(C)C)c1	74.2*
Cc1ccc2cc3cc(C(=O)N4CCN(C5CCCCC5)CC4)oc3nc2c1	16.7
